This is a sample that favours compounds with a hit; in the whole collection about 3.3% have one here.
Epigenetic mod: qHTS Assay for Epigenetic Modulators. hit rate 0.09% among 68,000. AID 597, 2007. Potency, µM (highest dose often 46.1 µM), for the others: at the highest dose GFP derepression (activation). mouse C127i GFP locus derepression, cytometry, 30 h; note: % of control where 0% means no effect
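Derepression screen: silenced CMV-GFP reporter in murine C127i cells, 30 h compound incubation at 37 C, washed cells imaged by laser-scanning cytometer to enumerate GFP-expressing objects of 20 to 120 um.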
HBB splicing: qHTS Assay for Modulators of Hemoglobin Beta Chain Splicing; hit rate 0.06% among 65,000; Potency, µM (highest dose often 46.1 µM), for the others: top-dose activation, hits mostly activators; HBB splicing reporter cell assay, activation; EGFP reporter with mutant IVS2-654 intron; response scale: normalised to 500 nM splice-correcting PNA; AID 925, 2007; note: potency is the fitted concentration of half-maximal effect; 0% is about no effect
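Compounds were applied for 2 days to HeLa EGFP-654 cells, 500/well in Optimem with 2% FCS. The reporter's EGFP is disrupted by mis-splicing of beta-globin intron IVS2-654. Readout: summed well GFP fluorescence from 488 nm laser scanning; reference was 500 nM antisense […] 654 PNA.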
GBA mod: Glucocerebrosidase | Lysosomal acid glucosylceramidase (Homo sapiens), P04062 | purified enzyme, resorufin glucoside fluorescence (screen aimed at inhibitors), 20 min | Potency, µM | hit rate 1.1% among 48,000; in the data active = potency below about 15 µM; inconclusive = mostly about 16 µM to 33 µM;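 note: potency is the fitted concentration of half-maximal effect; the screen sought inhibitors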
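Normal human glucocerebrosidase (0.2 nM final) was assayed with resorufin β-D-glucopyranoside (30 uM final) in 50mM citric acid/KH2PO4, 10mM sodium taurocholate, 0.01% tween-20, pH 5.9. Compounds were titrated; fluorescence (Ex 548, Em 600) read after 20 min at RT.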
PK Bst: Pyruvate Kinase | Potency, µM | purified pyruvate kinase, luminescence ATP production; ribose 5-phosphate activator present at AC10 | hit rate 1.2% among 51,000; in the data active = potency below about 11 µM; inconclusive = mostly about 12 µM to 25 µM;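 the screen sought inhibitors and activators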;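 note: potency is the fitted concentration of half-maximal effect; scaled between full activation by ribose 5 phosphate and full inhibition by luteolin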
Ub-GFP proteasome: Ubiquitin-GFP Assay; Ubiquitin-GFP reporter cells, proteasome inhibition, GFP fluorescence; response scale: untreated = 0%, 10 µM MG-132 = 100%; Potency, µM (doses to about 45.9 µM), inactives show at the top dose activation (GFP accumulation), most hits filed as activators; 67,000 tested, under 10 active; AID 526, 2006; active = well fitted activation curve with a large enough effect, not every such curve was filed as active; inconclusive = small, poorly fitted or top-dose-only effect, or another doubt; inactive = no such curve, though single readings can be large or run the other way; note: potency is the fitted concentration of half-maximal effect
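GFP accumulation read-out: laser plate cytometry counting ubiquitin(G76V)-GFP-expressing U2OS cells after 4 hr compound exposure at 37 °C. Titrations spanned 46 uM to 2.9 nM; 0% = basal, 100% = 10 uM MG-132; concentration-response curves fitted.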
FLuc inh: qHTS Assay for Inhibitors of Firefly Luciferase | hit rate 2.2% among 72,000 | AID 411, 2009 | Luciferin 4-monooxygenase (Photinus pyralis), P08659 | Potency, µM (top dose mostly 57.1 µM), for the others: at the highest dose activity change, negative = inhibition, usual class: inhibitors | purified firefly luciferase, luminescence, 8 min; note: potency is the fitted concentration of half-maximal effect; % is set by controls: 0 for no effect and ±100 for the full control effect; nearly all actives have a fitted effect of over 40% in size
Target sequence (P08659 whole entry, looked up): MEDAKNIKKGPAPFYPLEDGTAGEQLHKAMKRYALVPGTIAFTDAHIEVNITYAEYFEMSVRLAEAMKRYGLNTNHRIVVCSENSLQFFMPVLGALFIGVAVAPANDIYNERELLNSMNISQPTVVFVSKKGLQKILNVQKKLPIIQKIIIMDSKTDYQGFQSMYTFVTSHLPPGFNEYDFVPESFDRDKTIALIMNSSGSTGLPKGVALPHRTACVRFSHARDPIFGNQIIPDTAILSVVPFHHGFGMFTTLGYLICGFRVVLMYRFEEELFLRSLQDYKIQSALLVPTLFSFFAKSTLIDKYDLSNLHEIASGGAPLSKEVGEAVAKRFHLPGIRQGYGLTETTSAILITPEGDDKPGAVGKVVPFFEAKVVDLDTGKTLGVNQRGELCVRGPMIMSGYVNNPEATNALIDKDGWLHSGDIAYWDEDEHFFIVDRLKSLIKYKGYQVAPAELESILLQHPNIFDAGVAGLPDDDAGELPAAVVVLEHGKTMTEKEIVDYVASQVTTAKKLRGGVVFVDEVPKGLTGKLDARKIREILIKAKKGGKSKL
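Luminescence read-out after 8 min at room temperature; enzyme reaction used luciferin plus 10 uM ATP (linear range) in imidazole buffer pH 7.2 with KCl, MgCl2, Tween 20 and BSA. Each sample was run as a titration.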
The depositor's hits bear a star; i = inactive; ? = inconclusive; . = not tested or not shown; [ ] = remark or other dose. Unless noted, calls come from the whole dose curve; as a rule, active = well fitted curve in the direction sought with a large enough effect; inconclusive = small, poorly fitted or top-dose-only effect, or another doubt; inactive = no such curve, though single readings can be large; an effect the other way counts as inactive or inconclusive.

SMILES	Epigenetic mod	HBB splicing	GBA mod	PK Bst	Ub-GFP proteasome	FLuc inh
COc1ccccc1CNC(=O)CCC(=O)Nc1nnc(C)s1	4.5%	-0.7%	>76.9	?	-2.3%	-6.0%
O=C(Nc1ccccn1)C1CCN(S(=O)(=O)c2cccs2)CC1	-1.3%	-0.2%[57.5 µM]	>76.9	>57	0.8%	0.1%
CCOC(=O)c1c(NC(=O)c2nn(CC)cc2Br)sc2c1CCCCC2	4.3%	0.4%	5.22*	>57	4.8%	3.0%
COc1ccc(N2CCN(Cc3nc(N)nc(N4CCCc5ccccc54)n3)CC2)cc1	-2.2%	-2.5%[57.5 µM]	7.62*	>57	-1.7%	3.4%
Cc1cc(NC(=O)CSc2nc3c(c(=O)n2-c2ccc(Cl)cc2)SCC3)no1	-2.0%	-0.1%	13.7*	>57	15.5%	-1.5%
COc1cccc(-c2nc3ccc(O)cc3c(=O)o2)c1	5.4%	-1.4%	12.6*	11.2*	-8.7%	?
CCOC(=O)C1CCCN(C(=O)c2cc3nc(-c4cccc(OC)c4)cc(C(F)(F)F)n3n2)C1 (stereo not given)	3.2%	-1.1%	7.22*	>57	7.5%	0.1%
COC(=O)C1=C(C)N(Cc2ccccc2)[C@]23O[C@](C(=O)OC)(C(=O)N2C1c1ccccc1)C(C(=O)OC)=C3C(=O)OC (stereo not given in full)	.	-0.2%[9.22 µM]	.	.	.	.
CCC(=O)O[C@@H]1[C@H](C)O[C@H](O[C@H]2[C@@H](N(C)C)[C@H](O)[C@@H](O[C@@H]3[C@@H](CC=O)C[C@@H](C)[C@@H](O)/C=C\C=C/C[C@@H](C)OC(=O)C[C@@H](OC(=O)CC)[C@H]3OC)O[C@H]2C)C[C@]1(C)O	3.4%[20.6 µM]	-0.7%[20.6 µM]	.	.	5.5%[20.5 µM]	3.2%[25.5 µM]
c1ccc(N2CCN(c3nc4cc5c(cc4s3)OCO5)CC2)cc1	0.0%	0.6%[57.5 µM]	>76.9	.	0.8%	?
Cc1ccc(CNc2ccc3c(c2)ncn3C)cc1	0.0%	-1.5%	?	>57	-2.7%	-16.3%
CCCCCCCCCCCCCCCCOC[C@@H](COCC(F)(F)F)OP(=O)(O)OCO	0.0%	0.9%	.	.	-8.1%	2.5%
COc1ccc(NC(=O)Nc2nnc(N3CCCCC3C)s2)cc1OC (stereo not given)	.	-1.5%	.	.	-11.4%	15.8µM*
Cc1nc(Nc2nc3ccccc3o2)nc2c1CCC2	0.0%	-1.4%	.	.	-4.6%	7.94µM*
Cc1ccc(Nc2nc(C3CC3)cs2)cc1	.	0.2%	.	.	-3.8%	7.94µM*
CC(C)n1c(-c2ccc(N(C)C)cc2)nc2ccccc21	-2.2%	-0.7%[57.5 µM]	>76.9	.	-3.6%	12.6µM*
COc1ccc2cc3c(N)c(C(=O)N4CCCC4)sc3nc2c1	-0.3%	0.4%	>76.9	?	6.7%	?
O=C(Oc1ccccc1)N1CCC2(CC1)CCN(c1ccccn1)CC2	-0.1%[9.22 µM]	0.8%	.	.	3.1%	-1.8%[11.4 µM]
COc1ccc2nc(Nc3nc(C)c(C(C)=O)s3)sc2c1	?	-0.2%	>76.9	.	-3.3%	15.8µM*
O=C(Nc1cccnc1)c1ccc(Oc2ccccc2)cc1	0.0%	-0.8%	15.4*	i	-2.9%	12.6µM*
COc1ccc(-n2c(=O)c(-c3cccs3)nc3cnc(Nc4cccc(OC)c4)nc32)cc1	3.16µM*	10µM*	.	.	?	0.2%[11.4 µM]
COC(=O)c1ccc(NC(=O)c2ccccc2NS(C)(=O)=O)cc1	6.5%	-1.6%	>76.9	.	0.6%	15.8µM*
CC(C)CCNC(=O)C(c1ccco1)N(C(=O)Cn1nnc2ccccc21)c1ccc2c(c1)OCO2 (stereo not given)	-0.1%	.	8.22*	>57	-5.2%	1.0%
COc1ccccc1C(=O)NCCn1cc(SCC(=O)Nc2nnc(C)s2)c2ccccc21	0.1%	-0.6%	6.24*	>57	3.5%	3.5%
CCn1cnc2sc(-c3ccccc3)cc2c1=O	4.3%	-2.1%[57.5 µM]	>76.9	?	3.4%	12.6µM*
SMILES	Epigenetic mod	HBB splicing	GBA mod	PK Bst	Ub-GFP proteasome	FLuc inh
CCN(CC)C(=O)c1csc(Nc2ccc(C)cc2)n1	-1.3%	-0.9%	.	>57	-1.2%	-1.6%
Cc1ccc(C(=O)/C=C/Nc2ccccn2)cc1	2.6%[20.6 µM]	.	.	0.747*	.	0.398µM*
S=c1[nH]nc(CSc2nc3ccccc3s2)o1	-2.2%	0.5%[9.22 µM]	.	.	2.1%	0.4%
CCCCOC(=O)Nc1nc2ccc(OC)cc2s1	-1.5%	-1.7%[0.0738 µM]	.	.	-9.1%[9.17 µM]	-0.6%
CC(C)OC(=O)c1cc2c(OC[C@@H](O)CNC(C)(C)C)cccc2[nH]1	2.8%	.	.	.	-2.0%	-0.5%
Brc1ccc(-c2nc(-c3ccccn3)no2)o1	0.0%	-1.8%	.	.	-3.3%	3.16µM*
